Results from the supplement of paper PMC6555819.

What was measured:
Assay in all cases: PBM binding z-score (relative to random genomic background probes); higher = stronger binding; sequences stand for … in GC…GCGATTGACAGCGTAGAATGAAGG
[1] = tested on: PPARg:RXRa DBDmut IVT, anti-RXR (DBD mutation: RXRa K156A/R161A, NR concentration 270 nM, RXRa partner concentration 90 nM)
How it was run: (§1)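 Binding z-scores were set against random background probes. The data came from custom Agilent 4×180K protein-binding microarrays carrying double-stranded probes with 34-nt variable regions, incubated 1 h with ligand-free nuclear receptor dimers. Partner-specific antibodies detected binding, and scanned fluorescence was regression-normalized.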

[2] = tested on: PPARg:RXRa IVT, anti-PPARg (NR concentration 270 nM, RXRa partner concentration 90 nM)
How it was run: as §1

[3] = tested on: PPARg homodimer (NR concentration 180 nM)
How it was run: as §1

[4] = tested on: PXR:RXRa (NR concentration 270 nM, RXRa partner concentration 90 nM)
How it was run: as §1

[5] = tested on: PXR homodimer (NR concentration 270 nM)
How it was run: as §1

[6] = tested on: RARa:RXR (NR concentration 270 nM, RXRa partner concentration 90 nM)
How it was run: as §1

[7] = tested on: RARa homodimer (NR concentration 270 nM)
How it was run: as §1

[8] = tested on: RARb:RXRa (NR concentration 270 nM, RXRa partner concentration 90 nM)
How it was run: as §1

[9] = tested on: RARb homodimer (NR concentration 270 nM)
How it was run: as §1

[10] = tested on: RARg:RXRa (NR concentration 270 nM, RXRa partner concentration 90 nM)
How it was run: as §1

[11] = tested on: RARg homodimer (NR concentration 270 nM)
How it was run: as §1

[12] = tested on: RXRa DBDmut IVT, anti-RXR (DBD mutation: RXRa K156A/R161A, NR concentration 90 nM)
How it was run: as §1

[13] = tested on: RXRa homodimer (NR concentration 180 nM)
How it was run: as §1

[14] = tested on: THRa:RXRa (NR concentration 90 nM, RXRa partner concentration 90 nM)
How it was run: as §1

[15] = tested on: THRa homodimer (NR concentration 90 nM)
How it was run: as §1

[16] = tested on: VDR:RXRa (NR concentration 270 nM, RXRa partner concentration 90 nM)
How it was run: as §1

[17] = tested on: VDR homodimer (NR concentration 270 nM)
How it was run: as §1

[18] = tested on: PPARg DBDmut IVT, anti-PPARg (DBD mutation: PPARg1 K132A/R137A, NR concentration 270 nM)
How it was run: as §1

Sequence	PBM binding z-score [1]	PBM binding z-score [2]	PBM binding z-score [3]	PBM binding z-score [4]	PBM binding z-score [5]	PBM binding z-score [6]	PBM binding z-score [7]	PBM binding z-score [8]	PBM binding z-score [9]	PBM binding z-score [10]	PBM binding z-score [11]	PBM binding z-score [12]	PBM binding z-score [13]	PBM binding z-score [14]	PBM binding z-score [15]	PBM binding z-score [16]	PBM binding z-score [17]	PBM binding z-score [18]
CTATGTAGGTTAAGGCGGTCATTCAGTTTGAAAG	6.74	6.69	0.855	1.37	2.41	0.782	-0.289	1.62	1.65	1.31	1.44	0.518	0.704	0.878	-0.0284	3.84	0.465	–
CTATGTAGGTTAAGGGCGTCATTCAGTTTGAAAG	7.33	6.94	1.62	0.377	0.443	0.584	-0.284	1.27	0.798	0.63	0.752	0.53	0.739	1.42	0.232	0.981	0.4	–
CGCACTAGGTCACCAGGACAGTGAAGAGGTTGGA	8.2	8.52	1.92	1.29	0.413	2.48	0.466	4.12	3.34	4.53	5.06	1.09	3.23	3.34	2.35	–	1.14	2.13
ATATGTAGGTTAGGGTCATCCAGAAAGTAGGGAA	6.49	6.96	6.33	4.46	1.88	5.12	2.64	3.55	3.38	4.31	3.5	2.19	5.6	4.15	3.73	–	3.58	3.77
CGAACTAGGTCACCAGAACAGTGAAGAGGTTGGA	8.55	8.85	1.64	1.29	-0.143	2.45	0.0997	4.2	3.14	4.44	5.22	1.11	–	2.87	0.853	–	0.565	1.39
TCGAGTACGTTACGGGGGCATTCAGGGATGAAGA	1.28	2.5	0.453	2.92	1.24	1.86	0.239	1.38	1.42	1.46	0.926	3.21	1.25	3.59	0.925	3.76	4.32	–
CCGAGTAGGTTACGAGCGGGCATTCAGTGCGAAT	4.42	2.97	0.117	1.73	0.506	0.0464	-0.596	0.908	0.628	0.683	0.688	0.309	0.313	1.23	-0.803	0.355	-0.206	–
TCGAGTATGTTACGGGGGCATTCAGGGATGAAGA	2.87	3.97	0.827	2.87	1.12	2.43	0.107	2.01	1.62	2.19	1.29	2.11	1.67	3.98	1.12	3.48	3.01	–
TCGAGTAGGTTATGGGGGCATTCAGGGATGAAGA	3.92	5.17	1.07	2.72	1.87	2.72	0.33	2.13	2.17	2.62	1.29	1.84	2.1	3.99	1.84	3.34	2.57	–
ATATGTAGGTTAGAGTCATTCAGAAAGTAGGGAA	6.33	6.41	1.2	0.349	0.624	0.989	1.78	1.02	0.746	0.752	0.891	0.428	0.703	–	0.254	–	0.387	1.55
TCGAGTAGGTTACGGGGGCATTCTGGGATGAAGA	5.04	5.91	1.3	2.85	1.48	2.92	-0.159	2.27	2.05	3.25	2.19	1.74	2.52	3.32	1.3	3.65	3.52	–
CGAACTAGGTCAAAGGACAGTGGAAGGCGACGTA	8.19	8.49	1.21	0.947	-0.227	1.74	0.262	3.93	3.07	3.62	4.31	1.4	2.94	2.5	0.274	–	0.241	1.31
CCGAGCAGGTTACGAGGGGGCATTCAGTGCGAAT	1.69	2.54	1.34	5.19	4.97	3.16	0.223	2.22	2.17	3.02	2.4	1.56	2.21	3.81	0.885	5.27	3.5	–
CCGAGTAGGTTACGAGAGGGCATTCAGTGCGAAT	4.61	3.37	2.29	5.07	6.97	2.08	-0.345	1.66	1.65	1.75	1.42	0.522	1.39	3.76	-0.738	4.33	2.06	–
CTATGTAGGTTAAGGGGGTCAGTCAGTTTGAAAG	7.45	7.33	3.02	4.52	6.85	4.15	0.767	3.2	3.63	4.2	3.72	1.75	4.08	3.17	1.89	6.49	3.99	–
CGAACTAGGTCAAAGGACAGGGAAAGGCGACGTA	7.68	8.19	2.31	0.895	-0.253	2.37	0.0193	3.9	3.14	–	4.68	1.07	2.78	2.49	0.631	–	0.464	4.37
CTATGTAGGTTAAGGGGGTCAATCAGTTTGAAAG	7.42	7.48	2.63	5.16	7.48	5.23	0.971	3.41	3.94	5.13	4.33	1.67	5.67	3.81	1.49	7.09	4.34	–
TCGAGTCGGTTACGGGGGCATTCAGGGATGAAGA	1.87	3.65	1.02	2.5	0.347	2.15	-0.175	1.71	1.57	2.4	1.77	1.16	1.5	3.45	0.955	2.73	2.23	–
CGATCTAGGTCACCAGGACAGTGAAGAGGTTGGA	8.32	8.59	1.88	1.46	-0.089	2.44	-0.0617	4.03	3.47	4.36	5.15	1.35	3.32	3.44	2.13	–	0.435	0.925
CGAACTAGGTTAAAGGACAGTGAAAGGCGACGTA	6.46	6.45	1.11	-0.281	-0.159	0.0562	-0.221	1.72	1.34	1	1.38	-0.1	0.702	0.788	-0.308	–	-0.464	0.461
CTATGTAGGTTAAGGGGGTCATTCTGTTTGAAAG	6.99	7.55	3.03	5.44	3.94	5.46	1.35	3.47	3.79	4.83	3.82	2.56	5.51	3.69	2.09	7.27	4.58	–
CTATGTAGCTTAAGGGGGTCATTCAGTTTGAAAG	2.86	4.78	3.12	5.52	10	5.18	1.84	3.33	3.58	4.42	3.15	2.56	5.27	3.69	2.41	6.4	6.05	–
CTATGTAGGTTAAGGGGGTCATGCAGTTTGAAAG	7.51	7.75	4.7	5.74	8.41	6	1.78	3.79	4.24	5.46	4.16	2.12	6.12	4.11	2.49	7.13	5	–
CTATGTAGGTTAAGGGGCTCATTCAGTTTGAAAG	7.02	6.52	1.36	0.403	0.167	0.505	0.222	0.689	0.464	0.537	0.331	0.357	0.409	0.521	0.0604	0.993	0.323	–
CCGAGTAGGTTACAAGGGGGCATTCAGTGCGAAT	4.32	4.29	1.99	4.6	5.19	3	0.759	2.17	2.41	2.84	2.42	1.47	2.1	3.61	0.507	5.11	3.51	–
TCGAGTTGGTTACGGGGGCATTCAGGGATGAAGA	2.18	3.75	1.79	3.22	3.31	2.3	0.444	1.97	1.6	2.49	1.71	2.61	1.89	3.74	1.87	3.63	4.57	–
CTATCTAGGTTAAGGGGGTCATTCAGTTTGAAAG	7.65	7.5	4.89	6	13.2	6.07	2.58	3.68	3.94	5.18	4.36	2.55	5.74	3.91	2.14	7.51	7.21	–
TCGAGTAGGGTACGGGGGCATTCAGGGATGAAGA	4.21	5.82	1.54	3.3	1.96	2.86	0.475	2.37	1.81	2.33	1.97	2.6	1.67	4.02	1.48	3.64	3.8	–
CCGAGTAGGCTACGAGGGGGCATTCAGTGCGAAT	2.33	1.4	0.546	2.05	3.02	1.31	-0.663	0.81	0.928	1.09	0.795	0.409	0.458	1.79	-0.405	3.16	2.19	–
TCGAGTAGGTTACGGGGGCATTCAAGGATGAAGA	4.93	6	1.38	3.1	1.06	3.21	0.0228	2.59	2.13	3.22	2.33	1.68	2.9	4.28	1.06	–	2.77	–
